This test concerns the target Tyrosyl-DNA phosphodiesterase 1 (Homo sapiens) (UniProt Q9NUW8). The experiment in a line: Confirmation Assay for Inhibitors of Tyrosyl-DNA Phosphodiesterase (TDP1) (AID 489007). Also: nearly all actives have a fitted effect of over 40% in size. The following applies: recombinant human TDP1 enzymatic activity, dose-response. In short, it runs like this:
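Confirmation of primary-screen follow-ups in a qHTS format. Substrate cleavage by Tdp1 (1 nM) of a 3'-phosphotyrosine-FITC, 5'-biotin oligo (15 nM) was monitored as decreased AlphaScreen signal after a 5 min room-temperature reaction.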

Inconclusive results are not listed. Activity calls are given as the source filed them. Calls follow the shape of the dose curve; as a rule, active = well fitted inhibition curve with a large enough effect; inconclusive = small, poorly fitted or top-dose-only effect; inactive = flat fitted curve, though single readings scatter.
Potency is read from the fitted curve at half-maximal effect.

Sequence of Tyrosyl-DNA phosphodiesterase 1 (Homo sapiens) (Q9NUW8 whole entry, looked up): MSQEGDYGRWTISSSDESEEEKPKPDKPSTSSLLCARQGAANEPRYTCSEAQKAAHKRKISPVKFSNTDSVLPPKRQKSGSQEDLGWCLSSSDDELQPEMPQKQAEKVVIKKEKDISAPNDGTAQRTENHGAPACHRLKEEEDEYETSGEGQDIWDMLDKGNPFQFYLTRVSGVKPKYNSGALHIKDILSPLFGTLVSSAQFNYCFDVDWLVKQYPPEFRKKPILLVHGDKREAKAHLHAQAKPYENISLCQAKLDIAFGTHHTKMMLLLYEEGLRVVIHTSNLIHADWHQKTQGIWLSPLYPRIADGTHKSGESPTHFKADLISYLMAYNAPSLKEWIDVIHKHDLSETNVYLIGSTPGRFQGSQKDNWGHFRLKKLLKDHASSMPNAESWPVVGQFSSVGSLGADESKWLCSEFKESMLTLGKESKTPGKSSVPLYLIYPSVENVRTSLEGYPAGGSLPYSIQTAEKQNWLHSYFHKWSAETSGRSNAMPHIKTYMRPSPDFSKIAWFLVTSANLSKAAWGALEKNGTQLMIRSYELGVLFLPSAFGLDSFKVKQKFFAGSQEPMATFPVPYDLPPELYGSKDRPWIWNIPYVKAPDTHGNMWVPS

Take `Cc1ccccc1-c1cncnc1N(C)Cc1ccco1`: the Potency was 3.16 µM (active).

Values taken from PubChem BioAssay (NCATS).
